# According to the supplement of paper PMC9694430:
# Columns and labels:
# Assay in all cases: thermal shift delta Tm vs DMSO control; higher = stronger stabilization (binding)
# Settings in all cases: 12.5 µM; protein concentration 2 µM
# LOC_OS01G01410-cb001 = system: LOC_OS01G01410-cb001
# Method in brief: (§1)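 Compounds dissolved in DMSO were added to purified rice kinase domain constructs, which had been expressed in E. coli, for differential scanning fluorimetry. Each well held 19.5 μl of 2 μM kinase in 100 mM potassium phosphate pH 7.5, 150 mM NaCl, 10% glycerol and 5 × SYPRO Orange. Fluorescence was followed from 25°C to 95°C at a rate of 0.05°C/s. Shifts in Boltzmann-fitted melting temperature are triplicate means relative to DMSO-only protein.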
# LOC_OS01G02750-cb003 = system: LOC_OS01G02750-cb003
# Method in brief: as §1
# LOC_OS01G10900-cb004 = system: LOC_OS01G10900-cb004
# Method in brief: as §1
# LOC_OS01G13800-cb001 = system: LOC_OS01G13800-cb001
# Method in brief: as §1
# LOC_OS01G14860-cb001 = system: LOC_OS01G14860-cb001
# Method in brief: as §1
# LOC_OS01G21960-cb002 = system: LOC_OS01G21960-cb002
# Method in brief: as §1
# LOC_OS01G39600-cb002 = system: LOC_OS01G39600-cb002
# Method in brief: as §1
# LOC_OS01G48390-cb002 = system: LOC_OS01G48390-cb002
# Method in brief: as §1
# LOC_OS01G51400-cb002 = system: LOC_OS01G51400-cb002
# Method in brief: as §1
# LOC_OS01G52050-cb004 = system: T1, LOC_OS01G52050-cb004
# T1 sequence (whole entry): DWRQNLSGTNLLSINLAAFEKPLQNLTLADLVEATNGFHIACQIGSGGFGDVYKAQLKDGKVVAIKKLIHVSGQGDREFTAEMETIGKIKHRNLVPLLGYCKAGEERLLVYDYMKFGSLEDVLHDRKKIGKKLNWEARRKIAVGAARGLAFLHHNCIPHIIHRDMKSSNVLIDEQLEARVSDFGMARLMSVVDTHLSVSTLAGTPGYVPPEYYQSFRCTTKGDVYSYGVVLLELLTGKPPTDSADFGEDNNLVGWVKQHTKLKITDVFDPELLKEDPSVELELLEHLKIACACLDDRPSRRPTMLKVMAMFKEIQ
# Method in brief: as §1
Compound,thermal shift delta Tm (LOC_OS01G01410-cb001) [°C],thermal shift delta Tm (LOC_OS01G02750-cb003) [°C],thermal shift delta Tm (LOC_OS01G10900-cb004) [°C],thermal shift delta Tm (LOC_OS01G13800-cb001) [°C],thermal shift delta Tm (LOC_OS01G14860-cb001) [°C],thermal shift delta Tm (LOC_OS01G21960-cb002) [°C],thermal shift delta Tm (LOC_OS01G39600-cb002) [°C],thermal shift delta Tm (LOC_OS01G48390-cb002) [°C],thermal shift delta Tm (LOC_OS01G51400-cb002) [°C],thermal shift delta Tm (LOC_OS01G52050-cb004) [°C]
N#CC[C@H](C1CCCC1)n1cc(-c2ncnc3[nH]ccc23)cn1,0.74,1.15,0.65,-0.01,1.62,1.47,0.6,0.4,-0.02,0.98
Cc1cc(N2CCOCC2)cc2[nH]c(-c3c(NC[C@@H](O)c4cccc(Cl)c4)cc[nH]c3=O)nc12,4.78,2.98,-0.47,0.09,1.24,1.2,2.56,1.43,0.28,3.88
O=C1c2ccc(Nc3ccc(F)cc3F)cc2CCc2ccc(OC[C@H](O)CO)cc21 [Skepinone-L],0.24,1.29,1.14,-0.71,0.36,0.57,-1.35,0.21,-0.11,0.04
COc1cc2ncnc(Nc3ccc(F)c(Cl)c3)c2cc1NC(=O)/C=C/CN1CCCCC1,1.07,1.4,1.7,0.04,0.18,1.27,-0.71,0.7,0.66,0.74
CCNC(=O)Nc1ccc(-c2nc(N3CCOC[C@@H]3C)c3c(n2)C(C)(C)S(=O)(=O)C3)cc1,0.67,1.05,0.47,0.09,0.6,0.34,-0.26,-0.02,0.22,3.06
Cc1c(NC(=O)c2ccc(C(C)(C)C)cc2)cccc1-c1cn(C)c(=O)c(Nc2ccc(C(=O)N3CCOCC3)cc2)n1,0.18,0.71,-1.08,0.18,-0.01,0.66,2.2,0.86,0.2,-0.23
C[C@@H](Nc1cc(F)cc(F)c1)c1cc(C(=O)N(C)C)cc2c(=O)cc(N3CCOCC3)oc12,0.11,1.11,0.28,0.04,0.22,-0.4,-0.77,0.46,0.01,-0.12
C[C@@H]1COC(Nc2ccc3ncnc(Nc4ccc(OCc5nccs5)c(Cl)c4)c3c2)=N1 [Varlitinib],2.18,0.28,0.95,0.39,1.1,2.04,0.66,1.02,0.22,0.92
Cn1cnc2c(F)c(Nc3ccc(Br)cc3F)c(C(=O)NOCCO)cc21,0.1,0.45,0.02,-0.05,0.19,0.38,0.61,0.43,0.53,0.01
"Cc1[nH]c(/C=C2\C(=O)Nc3ccccc32)c(C)c1CCC(=O)O [Orantinib (TSU-68, SU6668)]",4.79,1.43,0.18,0.08,1.9,2.76,6.8,1.34,0.2,3.61
CCCCOc1c(C(=O)c2c(F)cc(C)cc2F)c[nH]c2nncc1-2,1.01,0.64,1.09,0.41,2.54,1.36,0.07,0.94,0,0.38
O=C1Cc2c([nH]c3ccc(Br)cc23)-c2ccccc2N1 [Kenpaullone],1.3,3.93,3.23,1.78,7.46,1.74,2.16,3.44,0.72,5.21
CO[C@H]1C[C@@H]2CC[C@@H](C)[C@@](O)(O2)C(=O)C(=O)N2CCCC[C@H]2C(=O)O[C@H]([C@H](C)C[C@@H]2CC[C@@H](OCCO)[C@H](OC)C2)CC(=O)[C@H](C)/C=C(\C)[C@@H](O)[C@@H](OC)C(=O)[C@H](C)C[C@H](C)/C=C/C=C/C=C/1C [Everolimus (RAD001)],1.13,-1.72,0.03,0.16,-0.41,0.16,0.54,0.33,-0.03,0.35
COc1ccc(CC(=O)Nc2nc3c(s2)CCc2ccccc2-3)cc1OC,0.68,1.06,0.85,0.28,0.9,0.69,0.43,1.55,-0.32,2.89
CCc1nc(C(N)=O)c(Nc2ccc(N3CCC(N4CCN(C)CC4)CC3)c(OC)c2)nc1NC1CCOCC1 [Gilteritinib (ASP2215)],4.13,2.42,2.14,0.93,2.59,3.21,2.87,1.66,0.63,8.54
C#Cc1cccc(Nc2ncnc3cc(OCCOC)c(OCCOC)cc23)c1 [Erlotinib],0.56,0.35,0.59,0.04,0.32,0.72,2.19,0.85,-0.14,0.19
O=C(Nc1cc(C(F)(F)F)cc(C(F)(F)F)c1)c1cc(Cl)ccc1O,1.21,2.23,0.29,1.37,1.05,1.13,3.34,1.1,0.99,1.75
Cn1cc(-c2ccc3nnc(C(F)(F)c4ccc5ncccc5c4)n3n2)cn1,1.27,-0.24,5.11,0.46,0.28,1.41,1.09,0.82,0.35,1.02
COCCOc1ccc2c(c1)ncn2-c1ccc2cccc(N3CCC(N)CC3)c2n1,0.39,7.25,1.08,-0.56,1.89,3.75,2.09,0.21,-0.08,10.9
Cn1cc(-c2ccc3c(c2)CCN3C(=O)Cc2cccc(C(F)(F)F)c2)c2c(N)ncnc21,1.18,3.93,2.83,-0.12,0.47,0.33,0.17,0.89,-0.22,2.35
CC(C)(C)c1nc(-c2cccc(NS(=O)(=O)c3c(F)cccc3F)c2F)c(-c2ccnc(N)n2)s1,1.54,0.76,0.26,0.08,8.58,1.84,-9.31,0.37,0.33,1.56
